# Screens: PubChem BioAssay, several laboratories
# BCLXL inh = inhibitors of human Bcl-xL, primary screen, biochemical, fluorescence polarization, HTS. Bcl-2-like protein 1 (Homo sapiens), Q07817. GST-Bcl-xL / FITC-Bim BH3 peptide fluorescence polarization. inhibition, % at 10.9 µM. 0.7% of 320,000 active;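 active = inhibition above the mean of all tested compounds plus 3 SD, cutoff set per campaign, cut at about 30% in these data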;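 note: inhibitors lower millipolarization by displacing the labeled peptide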
# E coli Lon inh = inhibitors of E. coli Lon protease, primary screen, biochemical, fluorescence polarization | purified E. coli Lon protease | AID 602123, 2011 | inhibition, % at 7.94 µM | 0.42% of 360,000 active | P0A9M0; in the data active = inhibition above about 13%, passing the limit was not always enough
# GLD-1 RNA inh = GLD-1/TGE RNA complex disruptors, primary screen, biochemical, fluorescence polarization. Female germline-specific tumor suppressor gld-1 (Caenorhabditis elegans), Q17339. purified GLD-1 + fluorescein TGE RNA. inhibition, % at 5.96 µM. 0.44% of 320,000 active;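 active = percent inhibition above a per-plate cutoff, the plate mean of test compounds plus 3 SD, cut at about 30% in these data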
# Target sequence (Q17339 whole entry, looked up): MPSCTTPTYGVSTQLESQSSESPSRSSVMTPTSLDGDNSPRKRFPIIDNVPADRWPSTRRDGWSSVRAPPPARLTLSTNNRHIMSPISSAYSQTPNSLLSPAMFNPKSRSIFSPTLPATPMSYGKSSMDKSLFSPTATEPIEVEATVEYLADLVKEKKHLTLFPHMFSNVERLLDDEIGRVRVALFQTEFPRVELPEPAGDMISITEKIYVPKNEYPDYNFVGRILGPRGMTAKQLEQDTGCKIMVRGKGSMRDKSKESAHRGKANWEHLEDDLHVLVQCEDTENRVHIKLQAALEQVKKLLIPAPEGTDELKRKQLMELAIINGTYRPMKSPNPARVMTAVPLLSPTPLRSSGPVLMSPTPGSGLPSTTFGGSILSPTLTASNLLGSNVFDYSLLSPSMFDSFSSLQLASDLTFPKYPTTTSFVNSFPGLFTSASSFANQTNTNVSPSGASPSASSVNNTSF
# EBV gp42 inh = Epstein-Barr virus gp42 inhibitors, primary screen, biochemical, uHTS, fluorescence polarization; Glycoprotein 42 (Epstein-Barr virus (strain AG876)), Q1HVG2; Fluorescence polarization binding assay, mP read-out; inhibition, % (tested at 21.74 µM); 0.42% of 220,000 active; in the data active = inhibition above about 50%
# MEX-5 binding = MEX-5 zinc finger RNA-binding disruptors – biochemical, C. elegans, fluorescence polarization, MLPCN library, primary screen. 0.38% of 300,000 active. AID 1832, 2009. Zinc finger protein mex-5 (Caenorhabditis elegans), Q9XUB2. MEX-5/FITC-TCR2 RNA binding; active compounds read low. activity score (negative = inhibition of binding), % at 10 µM;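 active = inhibition past about -25% in most replicates, and total fluorescence under double the plate's negative control median, limit read from the data; inconclusive = replicates evenly split on the limit, or fluorescence at least double controls; inactive = too little inhibition in most replicates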
# Hits are given with their value; . = inactive; ? = inconclusive; / = no result shown. The list is not random: actives were taken first. Their share in the collection is about 1.3%.
SMILES,BCLXL inh,E coli Lon inh,GLD-1 RNA inh,EBV gp42 inh,MEX-5 binding
O=C(NCc1ccc(F)cc1)c1cccc2c1C(=O)c1ccc(N3CCC(Cc4ccccc4)CC3)cc1S2(=O)=O,/,.,167.6,/,/
C=CCOC(=O)C(=O)/C=C/c1c(C)n(C)n(-c2ccccc2)c1=O,.,.,.,.,.
Cc1ccc(C)c(CNc2ccc(S(=O)(=O)N3CCCCC3)cc2)c1,.,.,.,/,/
CCn1c2ccc(OC)cc2c2nc3ccccc3nc21,.,/,.,.,?
COc1ccc(C(=O)NCc2ccc3c(c2)cc(C)n3C)cc1,.,15.3,.,.,.
O=C1NN(c2ccccc2)C(=O)/C1=C/c1ccc(-c2ccc(C(=O)O)cc2)o1,.,.,.,/,.
CC(=O)Nc1ccc(N=Cc2nc(-c3ccc(C)cc3)oc2O)cc1,88.5,.,31.3,.,-31.1
O=C(Nc1cc(C(F)(F)F)ccc1Cl)C(NCc1ccccc1)c1ccccc1 (configuration not stated),.,.,.,.,.
Cc1ccc(C2C3=C(CCCC3=O)Nc3[nH]c(=S)[nH]c(=O)c32)cc1 (configuration not stated),.,.,.,82,.
NS(=O)(=O)c1ccc(NC(=S)NNC(=O)CCC(=O)Nc2ccccc2Cl)cc1,.,.,.,/,-31
O=c1oc2ccccc2nc1/C=C(O)/C=C/c1ccc(F)cc1,.,.,.,.,.
N#CC1=C(N)C(C#N)(C#N)C(c2cccnc2)C2CC(c3ccccc3)CC=C12 (configuration not stated),110,18,103,.,.
CCCCC1=CC2=C(c3ccco3)C(=O)C(C)(OC(=O)c3ccc(OC)cc3)C(=O)C2=CN1C1CCCC1 (configuration not stated),112,/,92,/,-29
C=CCN1C(=O)S/C(=C\c2ccc(N3CCOCC3)cc2C)C1=O,.,.,.,.,-29.1
S=C(NCc1ccco1)N/N=C/c1ccccc1Cl,.,.,.,.,/
CC1C(=O)NN=C1C(=O)N/N=C\c1ccc(O)cc1O (configuration not stated),.,.,.,.,-62.2
O=[N+]([O-])c1c(NCCCO)cc(Sc2nc3ccccc3s2)c2nonc12,44,.,.,.,.
C[C@@H]1C=CC(=O)O[C@@H]1c1ccc(Cl)cc1,.,/,.,/,.
O=C(NCc1ccccc1C(F)(F)F)c1cccc2c1C(=O)c1ccc(N3CCCCC3)cc1S2(=O)=O,/,.,.,/,/
O=c1oc2ccccc2nc1/C=C(O)/C=C\c1ccccc1,57,.,34,.,.
CCN(CC)C(=O)Cn1c(=O)c2ccccc2n2c(=S)sc(-c3cccc(C)c3)c12,.,.,.,.,-66.7
CC1CCCN(Cc2c(O)ccc3c2O/C(=C\c2ccco2)C3=O)C1 (configuration not stated),123,.,95,.,?
Cc1cc(C)c(S(=O)(=O)N2CCN(CCN3C(=O)c4cccc5cccc(c45)C3=O)CC2)cc1[N+](=O)[O-],/,/,/,.,/
O=C1Nc2cc(Cl)cnc2N2CCCC12 (configuration not stated),35.7,.,.,72.5,-37.1
CCn1c(=N)n(CC(O)c2ccco2)c2ccccc21 (configuration not stated),.,.,.,.,.
SMILES,BCLXL inh,E coli Lon inh,GLD-1 RNA inh,EBV gp42 inh,MEX-5 binding
Cc1cccc(CN2CCN(C3CN(CCc4ccccc4)S(=O)(=O)C3)CC2)c1 (configuration not stated),/,.,/,/,/
Cc1nonc1C(=O)N/N=C/c1ccc(O)c(O)c1,.,.,.,.,.
CC(C)OC(=O)c1c2nc3ccccc3nc2n2c1[nH]c(=O)c1ccccc12,.,/,47.9,.,.
COc1ccc(N=Cc2c(O)n(-c3cccc(C)n3)c(=O)c3ccccc23)c(OC)c1,.,.,.,.,-68.6
CSCCC(NC(=O)c1ccco1)C(=O)N1CCC(C(N)=O)CC1 (configuration not stated),.,.,.,/,.
c1ccc(-c2csc(CN3CCCCC3)n2)cc1,/,.,/,/,/
COc1cc(/C=N/NC(=O)C2=NNC(=O)C2C)ccc1O (configuration not stated),.,.,.,.,.
COC(=O)C(Nc1nccs1)(OC)C(F)(F)F (configuration not stated),60.6,.,.,59.6,.
COc1ccc(CCNc2nc(-c3cccnc3)cs2)cc1OC,.,.,.,138,.
